Source: PubChem (several laboratories)
Compounds with a hit are over-represented: about 3.4% of the library has one in this group of screens.
ssDAF12 agonist – activates DAF-12 receptor from parasite S. stercoralis; HEK293 ssDAF-12/GRIP1 lit1-tk-luc reporter, luminescence; % of 3 µM dafachronic acid response; actives 1% (n = 370,000); activation, % at 6.8 µM; AID 652126;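 active = activation above the mean over all tested compounds plus 3 SD, cut at about 0.9% in these data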
APP 5'UTR act – activates APP 5'UTR luciferase reporter; SH-SY5Y APP 5'UTR luciferase reporter, luminescence; zero percent = DMSO vehicle wells; actives 1% (n = 190,000); activation, % at 2 µM;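 active = activation above a set limit, based on mean plus 3 SD of controls, cut at about 140% in these data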
NF-kB expr up – compounds increasing NF-kB expression in human neuronal cells; NF-kB reporter expression; stronger effect = higher value; fold change at 12.5 µM; actives 1.6% (n = 190,000); in the data active = fold change above about 3.3
hcDAF12 agonist – H. contortus DAF-12 activation, primary screen; activation, % at 6.8 µM; AID 652067; HEK293 hcDAF-12 lit1-tk-luc reporter, luminescence; 0% DMSO, 100% Δ7-dafachronic acid; actives 1.4% (n = 370,000);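 active = activation above the mean of all tested compounds plus 3 SD, cut at about 5.5% in these data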
hgDAF12 agonist – activates the H. glycines DAF-12 receptor ligand-binding domain | HEK293 GAL4-hgDAF12 UAS-luciferase reporter, agonist luminescence; normalized to butyrate control | activation, % at 6.8 µM | actives 1.8% (n = 370,000);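 active = activation above a cutoff set at the mean of all screened compounds plus 3 SD, cut at about 10% in these data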
LXR ag – activates human LXR-beta, counter-screen for hcDAF-12 agonists. shares compounds with hcDAF12 agonist. HEK293 Gal4-LXR tk-luc reporter, luminescence, 24 h; normalized: DMSO 0%, positive control 100%. activation, % at 6.8 µM. 3,400 tested, under 10 active. AID 743027;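 active = mean percent activation of the reporter above a cutoff set as the average over tested compounds plus their standard deviation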
Target sequence (P55055 whole entry, looked up, the tested form may be a part): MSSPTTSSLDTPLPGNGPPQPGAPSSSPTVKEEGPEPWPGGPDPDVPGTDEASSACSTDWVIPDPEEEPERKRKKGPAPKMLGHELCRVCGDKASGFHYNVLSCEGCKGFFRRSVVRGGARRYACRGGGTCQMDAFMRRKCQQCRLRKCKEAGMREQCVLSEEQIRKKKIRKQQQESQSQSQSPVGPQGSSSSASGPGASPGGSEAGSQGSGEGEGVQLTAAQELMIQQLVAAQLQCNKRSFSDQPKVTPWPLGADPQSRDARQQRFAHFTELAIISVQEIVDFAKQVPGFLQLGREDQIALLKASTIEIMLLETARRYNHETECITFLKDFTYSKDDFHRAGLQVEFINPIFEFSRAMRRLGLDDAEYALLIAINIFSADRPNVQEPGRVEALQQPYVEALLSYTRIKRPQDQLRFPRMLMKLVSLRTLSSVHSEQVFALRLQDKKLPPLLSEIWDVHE
hcDAF12 conf – hcDAF-12 agonism, confirmation assay; activation, % at 6.8 µM; HEK293 hcDAF-12 lit1-tk-luc reporter, luminescence; % of Δ7-dafachronic acid response; actives 61% (n = 3,400); shares compounds with hcDAF12 agonist;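 active = mean activation across triplicate tests above the threshold derived from the earlier primary screen, cut at about 5.5% in these data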
hgDAF12 ag – confirmation of H. glycines DAF-12 agonists; shares compounds with hgDAF12 agonist; HEK293 GAL4-hgDAF12 luciferase reporter, agonist mode; percent of butyrate response; activation, % at 6.8 µM; actives 80% (n = 3,300); AID 743050;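 active = mean activation over triplicate wells above the hit cutoff derived from the earlier primary screen, cut at about 11% in these data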
LXRb DAF12 ctr – counter-screen for DAF-12 agonists: agonists of human LXR-beta; shares compounds with hgDAF12 agonist; 3,300 tested, under 10 active; activation, % at 6.8 µM; AID 743051; HEK293 Gal4-LXR luciferase reporter, 24 h;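 active = mean activation of the triplicate above a set limit carried over from the primary screen, none filed active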
A number is an active result.

What do the screens show for `Cc1ccc(C)c(NC(=O)c2cc(-c3cc(C)ccc3O)n[nH]2)c1`?
ssDAF12 agonist: inactive; hcDAF12 agonist: inactive; hgDAF12 agonist: inactive

Results for CCc1nnc(NC(=O)CSc2ccc(-c3nc4ccc(C)cc4[nH]3)cn2)s1 ?
ssDAF12 agonist: inactive; APP 5'UTR act: 138; NF-kB expr up: inactive; hcDAF12 agonist: 7.3; hgDAF12 agonist: 17; LXR ag: inactive; hcDAF12 conf: 7.8; hgDAF12 ag: 18; LXRb DAF12 ctr: inactive

What do the screens show for `CN1CCN(C(=O)c2cc3ccccc3[nH]2)CC1`?
ssDAF12 agonist: inactive; hcDAF12 agonist: inactive; hgDAF12 agonist: inactive

How did O=C1OCC2=C1C(c1ccc(F)cc1)c1cc3c(cc1N2)OCO3 (configuration not stated) do in these assays?
ssDAF12 agonist: inactive; APP 5'UTR act: inactive; NF-kB expr up: inactive; hcDAF12 agonist: inactive; hgDAF12 agonist: inactive

How did C(=C\n1nnc2ccccc21)/c1ccccn1 do in these assays?
ssDAF12 agonist: 1.2; hcDAF12 agonist: 8.4; hgDAF12 agonist: 19; LXR ag: inactive; hcDAF12 conf: 7.5; hgDAF12 ag: 24; LXRb DAF12 ctr: inactive

Results for CN1C(=O)C[C@@](C#N)(C(=O)N2CCCC2)[C@H]1c1ccccc1 ?
ssDAF12 agonist: inactive; hcDAF12 agonist: inactive; hgDAF12 agonist: inactive

Results for CCCC(=O)Nc1ccc(NC(=O)c2ccccc2OC)cn1 ?
ssDAF12 agonist: inactive; APP 5'UTR act: inactive; NF-kB expr up: inactive; hcDAF12 agonist: inactive; hgDAF12 agonist: inactive

What do the screens show for `CC(=O)Oc1ccc2c(=O)c(-c3nc4ccccc4s3)coc2c1`?
ssDAF12 agonist: inactive; APP 5'UTR act: 196; NF-kB expr up: inactive; hcDAF12 agonist: 6.7; hgDAF12 agonist: 13; LXR ag: inactive; hcDAF12 conf: 9.0; hgDAF12 ag: inactive; LXRb DAF12 ctr: inactive

Results for c1ccc2c(-c3csc(-c4ccncc4)n3)c[nH]c2c1 ?
ssDAF12 agonist: 1.6; APP 5'UTR act: inactive; NF-kB expr up: inactive; hcDAF12 agonist: 13; hgDAF12 agonist: 28; LXR ag: inactive; hcDAF12 conf: 14; hgDAF12 ag: 15; LXRb DAF12 ctr: inactive

What do the screens show for `COc1ccc2cc(-c3ccccc3F)ncc2c1`?
ssDAF12 agonist: 1.1; hcDAF12 agonist: 11; hgDAF12 agonist: 16; LXR ag: inactive; hcDAF12 conf: 11; hgDAF12 ag: 24; LXRb DAF12 ctr: inactive

What do the screens show for `Cc1cc(-c2nc3cc(F)ccc3s2)ccc1N`?
ssDAF12 agonist: 3.7; hcDAF12 agonist: 18; hgDAF12 agonist: 20; LXR ag: inactive; hcDAF12 conf: 17; hgDAF12 ag: 24; LXRb DAF12 ctr: inactive

How did COc1ccc2c(c1)CC/C(=C/c1ccco1)C2=O do in these assays?
ssDAF12 agonist: inactive; APP 5'UTR act: 181; NF-kB expr up: 8.1; hcDAF12 agonist: 8.6; hgDAF12 agonist: 16; LXR ag: inactive; hcDAF12 conf: 6.2; hgDAF12 ag: 16; LXRb DAF12 ctr: inactive

Results for CCC[C@H]1[C@@H](OC(=O)NCc2cccnc2)CC[C@@]23CCCN2C(=O)CCC[C@@H]13 ?
ssDAF12 agonist: inactive; hcDAF12 agonist: inactive; hgDAF12 agonist: inactive

What do the screens show for `O=C(O)c1cccc(-c2nnn(Cc3ccccc3Cl)n2)c1`?
ssDAF12 agonist: 2.0; APP 5'UTR act: inactive; NF-kB expr up: 4.2; hcDAF12 agonist: 6.7; hgDAF12 agonist: 13; LXR ag: inactive; hcDAF12 conf: 8.5; hgDAF12 ag: 22; LXRb DAF12 ctr: inactive

How did Cc1ccc(Nc2ncnc3c2oc2ccccc23)cc1 do in these assays?
ssDAF12 agonist: 1.3; APP 5'UTR act: 152; NF-kB expr up: 5.4; hcDAF12 agonist: 11; hgDAF12 agonist: 15; LXR ag: inactive; hcDAF12 conf: 8.1; hgDAF12 ag: 18; LXRb DAF12 ctr: inactive

Results for Cc1cc(C)c2c(N)c(-c3nc4ccccc4[nH]3)sc2n1 ?
ssDAF12 agonist: 2.6; APP 5'UTR act: 142; NF-kB expr up: inactive; hcDAF12 agonist: 16; hgDAF12 agonist: 13; LXR ag: inactive; hcDAF12 conf: 10; hgDAF12 ag: 14; LXRb DAF12 ctr: inactive

Results for COc1ccc(-c2cc3ccc(OC)cc3cn2)cc1 ?
ssDAF12 agonist: 1.1; hcDAF12 agonist: 9.9; hgDAF12 agonist: 21; LXR ag: inactive; hcDAF12 conf: 12; hgDAF12 ag: 18; LXRb DAF12 ctr: inactive

How did CCOC(=O)c1c(NC(=O)C2C3CCC(O3)C2C(=O)O)sc(C)c1-c1ccc(C)cc1 (configuration not stated) do in these assays?
ssDAF12 agonist: inactive; APP 5'UTR act: inactive; NF-kB expr up: inactive; hcDAF12 agonist: inactive; hgDAF12 agonist: inactive

How did COc1ccc(C(=O)O/N=C(\N)c2ccncc2)cc1OC do in these assays?
ssDAF12 agonist: inactive; APP 5'UTR act: inactive; NF-kB expr up: inactive; hcDAF12 agonist: inactive; hgDAF12 agonist: inactive

Results for CC(C)CC(=O)N1CCc2cc(S(=O)(=O)N(C)Cc3ccco3)ccc21 ?
ssDAF12 agonist: inactive; hcDAF12 agonist: inactive; hgDAF12 agonist: inactive

Results for C[C@H](O)[C@@H]1CN2CCc3c([nH]c4c(-c5ccc6c(c5)OCO6)cccc34)[C@@H]2C[C@@H]1N(C)C(=O)c1ccco1 ?
ssDAF12 agonist: inactive; hcDAF12 agonist: inactive; hgDAF12 agonist: inactive

How did O=C(CCCCCCC(=O)Nc1ccccc1)NO do in these assays?
ssDAF12 agonist: 2.0; hcDAF12 agonist: 12; hgDAF12 agonist: 41; LXR ag: inactive; hcDAF12 conf: 7.0; hgDAF12 ag: 41; LXRb DAF12 ctr: inactive

How did C/C(=N\Nc1ncc(Cl)cc1Cl)c1ccc(OC(F)F)cc1 do in these assays?
ssDAF12 agonist: inactive; APP 5'UTR act: inactive; NF-kB expr up: 4.5; hcDAF12 agonist: 6.6; hgDAF12 agonist: 20; LXR ag: inactive; hcDAF12 conf: inactive; hgDAF12 ag: inactive; LXRb DAF12 ctr: inactive

Results for CN1C2=N[C@@H](c3ccc4c(c3)OCO4)CC(=O)N2/C(=C\c2ccccc2)[C@H]1c1ccccc1 ?
ssDAF12 agonist: inactive; hcDAF12 agonist: inactive; hgDAF12 agonist: inactive

What do the screens show for `CCOc1ncccc1C(=O)OCc1ccc(Cl)cc1`?
ssDAF12 agonist: inactive; APP 5'UTR act: inactive; NF-kB expr up: inactive; hcDAF12 agonist: inactive; hgDAF12 agonist: inactive

What do the screens show for `CC(C)COc1ccc(-c2cc(C(=O)NN)[nH]n2)cc1`?
ssDAF12 agonist: 2.2; APP 5'UTR act: inactive; NF-kB expr up: inactive; hcDAF12 agonist: 13; hgDAF12 agonist: 20; LXR ag: inactive; hcDAF12 conf: inactive; hgDAF12 ag: inactive; LXRb DAF12 ctr: inactive
